# Measured values published in PubChem BioAssay (NCI).
# Compounds without any hit were thinned out: in the full panel of roughly 79,000, 15% have a hit. Unmarked numbers belong to inactive results. No stated cut-off is given here; in the data, active means growth inhibition above about 70%; inactive means the rest. Where a SMILES comes first, the peptide text is derived from it. The star is where a group is joined. Boc = CC(C)(C)OC(=O)*
# Assay: NCI Yeast Anticancer Drug Screen. Data for the bub3 strain (AID 167)
# Details: S. cerevisiae bub3 mutant strain, at 50.0 µM, stronger effect = higher value
# In short: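 Inhibition values come from growth of compound-treated mutant yeast normalised to vehicle-treated controls.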
row,SMILES,growth inhibition [%]
1,CC1COC(C(C)C)(C(C)C)O1 (stereo unspecified),-2.7
2,CCc1cccc(CC)c1NC(=O)c1ccccc1Br,-0.05
3,Nc1cccc2c(O)cc(S(=O)(=O)O)cc12,-0.4
4,CC(C)(C)c1ccnc(C(O)(C(F)(F)F)C(F)(F)F)c1,-7.75
5,CCCCCCCCCCCCCCCCCC(=O)N/N=C/c1ccc(Cl)cc1,-2.85
6,Cc1[nH]c2cc([N+](=O)[O-])ccc2c1C,1.3
7,COc1cc(NC(C)=O)c2nccnc2c1,-0.95
8,CCOC(=O)C1=CC(C)(C(=O)OCC)Nc2c(nc(N)[nH]c2=O)N1 (stereo unspecified),-35.3
9,CC(=O)c1cccc(NC(=O)c2cccc(Cl)c2)c1,20.4
10,Cc1cc2c(c3c1C(=O)CC3)CCCC2(C)C,2.15
11,CCCC(=O)OC(C)COc1ccccc1 (stereo unspecified),13.4
12,CN(C)c1ccc(C2(c3ccc(N(C)C)cc3)NNC(=O)c3ccccc32)cc1,21.1
13,O=C(Nc1cccc([N+](=O)[O-])c1)C(=O)C(C(=O)c1ccccc1F)C1OC(=O)C2C=CC=CC21 (stereo unspecified),-32.9
14,NNC(=O)c1nc[nH]c1C(=O)NN,-7.6
15,Cc1ccc(S(=O)(=O)Oc2ccc(N(CC(=O)O)S(=O)(=O)c3ccc(C)cc3)cc2)cc1,-1.35
16,CCCCCNC(=O)CCC,7.05
17,CC(=Nc1cccc2ccccc12)c1c(O)cc(C)oc1=O,16.1
18,CN(C)CCOc1ccccn1,-21.7
19,CC(C)(C)c1cc(C2OC(N)=C(O)C2=O)cc(C(C)(C)C)c1O (stereo unspecified),5.4
20,CC1OC(c2ccccc2)C(=O)N1C1(C)C(=O)N2CCOC21c1ccccc1 (stereo unspecified),-1.95
21,Cc1ccc(-c2ccc(C)cc2)cc1,-36.9
22,COc1ccc(C(c2cc3c(cc2O)OCO3)n2ccnc2)cc1 (stereo unspecified),12.1
23,Cc1ccc(S(=O)(=O)c2ccc(O)c(C)c2)c(O)c1 (tested in a mixture with another compound),33.4
24,COc1ccc2c(=O)c(O)c(-c3ccccc3)oc2c1,15.2
25,COc1cc([N+](=O)[O-])c(S(=O)(=O)O)cc1-n1nc(-c2ccccc2)n[n+]1-c1cc(S(=O)(=O)[O-])c([N+](=O)[O-])cc1OC,-20.4
26,O=C(CN1CCN(c2ccccc2)CC1)n1nnc2ccccc21,-31.5

# Assay: NCI Yeast Anticancer Drug Screen. Data for the mlh1 rad18 strain (AID 175)
# Details: S. cerevisiae mlh1 rad18 strain growth inhibition; at 50.0 µM; stronger effect = higher value
# In short: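 Yeast w/ defined DNA-repair lesions; compound exposure; growth vs vehicle controls → % inhibition.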
row,SMILES,growth inhibition [%]
1,O=c1cc(-c2ccc(F)cc2)oc2ccccc12,30.4
2,Nc1cccc2c1C(=O)c1cccc(Nc3ccc4c(c3)C(=O)c3ccccc3C4=O)c1C2=O,32.9
3,COC(=O)c1ccccc1O,-19.5
4,COc1c2cc3c(cc2nc2occc12)OCO3,5.55
5,O=S1CCCO1 (stereo unspecified),0.3
6,CCOC(=O)C(CC(C)C)NC(=O)C(Cc1ccccc1)NC(=O)CNC(=O)OC(C)(C)C (stereo not drawn) (Boc-Gly-Phe-Leu-OEt; configuration not given here),18.2
7,O=C(/C(=C(/Br)I)c1ccccc1)c1ccccc1,28.4
8,O=P(c1ccccc1)(c1ccccc1)N1CC1c1ccccc1 (stereo unspecified),10.1
9,CC(=O)NNC(=S)/N=C/c1c(C)[nH]n(-c2ccccc2)c1=O,17.6
10,CCOC(=O)Nc1cc(Cl)c2ncn(C(=O)OCC)c2n1,17.9
11,C#CCC1(C(=O)OCC)C(=O)c2ccccc2N(C)C1=O (stereo unspecified),6.95
12,CC(=O)OCC1OC(OC(C)=O)C(NS(=O)(=O)c2ccc(C)cc2)C(OC(C)=O)C1OC(C)=O (stereo unspecified),-4.65
13,COc1cc(C2[C@H]3C(=O)N(c4ccc(Cc5ccc(N6C(=O)[C@@H]7ON(c8ccccc8)C(c8cc(OC)c(OC)c(OC)c8)[C@@H]7C6=O)cc5)cc4)C(=O)[C@H]3ON2c2ccccc2)cc(OC)c1OC (stereo partly specified),-6.3
14,c1ccc(C2(c3ccccc3)c3ccccc3-c3ccccc32)cc1,2.2
15,CC1COC(C(C)C)(C(C)C)O1 (stereo unspecified),22.4
16,CCc1cccc(CC)c1NC(=O)c1ccccc1Br,21.2
17,Nc1cccc2c(O)cc(S(=O)(=O)O)cc12,21.6
18,CC(C)(C)c1ccnc(C(O)(C(F)(F)F)C(F)(F)F)c1,-12.4
19,CCCCCCCCCCCCCCCCCC(=O)N/N=C/c1ccc(Cl)cc1,-25.1
20,Cc1[nH]c2cc([N+](=O)[O-])ccc2c1C,-0.5

row,SMILES,growth inhibition [%]
1,COc1cc(NC(C)=O)c2nccnc2c1,-14.2
2,CCOC(=O)C1=CC(C)(C(=O)OCC)Nc2c(nc(N)[nH]c2=O)N1 (stereo unspecified),-19.9
3,CC(=O)c1cccc(NC(=O)c2cccc(Cl)c2)c1,20.9
4,Cc1cc2c(c3c1C(=O)CC3)CCCC2(C)C,-1.8
5,CCCC(=O)OC(C)COc1ccccc1 (stereo unspecified),22.4
6,CN(C)c1ccc(C2(c3ccc(N(C)C)cc3)NNC(=O)c3ccccc32)cc1,-0.3
7,O=C(Nc1cccc([N+](=O)[O-])c1)C(=O)C(C(=O)c1ccccc1F)C1OC(=O)C2C=CC=CC21 (stereo unspecified),-19.9
8,NNC(=O)c1nc[nH]c1C(=O)NN,32
9,Cc1ccc(S(=O)(=O)Oc2ccc(N(CC(=O)O)S(=O)(=O)c3ccc(C)cc3)cc2)cc1,17.5
10,CCCCCNC(=O)CCC,40.9
11,CC(=Nc1cccc2ccccc12)c1c(O)cc(C)oc1=O,14.1
12,CN(C)CCOc1ccccn1,0.3
13,CC(C)(C)c1cc(C2OC(N)=C(O)C2=O)cc(C(C)(C)C)c1O (stereo unspecified),32.2
14,CC1OC(c2ccccc2)C(=O)N1C1(C)C(=O)N2CCOC21c1ccccc1 (stereo unspecified),-3.05
15,Cc1ccc(-c2ccc(C)cc2)cc1,-11.1
16,COc1ccc(C(c2cc3c(cc2O)OCO3)n2ccnc2)cc1 (stereo unspecified),4.9
17,Cc1ccc(S(=O)(=O)c2ccc(O)c(C)c2)c(O)c1 (tested in a mixture with another compound),50.2
18,COc1ccc2c(=O)c(O)c(-c3ccccc3)oc2c1,8.25
19,COc1cc([N+](=O)[O-])c(S(=O)(=O)O)cc1-n1nc(-c2ccccc2)n[n+]1-c1cc(S(=O)(=O)[O-])c([N+](=O)[O-])cc1OC,16.2
20,O=C(CN1CCN(c2ccccc2)CC1)n1nnc2ccccc21,-6
